HT1080 IDH1KD tx = toxicity to HT-1080 IDH1 knockdown cells (counter line); Potency, µM (titrated, usually from 46.1 µM), without a hit: top-dose activity, negative = toxicity, usual class: cytotoxic; HT-1080 IDH1 knockdown viability, ATP luminescence, 48 h; 2% of 360,000 active;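 note: potency is the fitted concentration of half-maximal effect; 0% = DMSO wells and -100% = cell-free medium wells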
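Assay cells: HT-1080 with IDH1 knockdown, 750 per well, RPMI/5% FBS. Exposure: 48 h at 37 °C following 2 h pre-incubation. Read: CellTiter-Glo luminescence; fitted concentration-response, curve class assigned.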
IL-1B inflam inh = blocks inflammasome-driven IL-1 beta release; activity change, % at 57.5 µM; THP-1 LPS/ATP IL-1B secretion, AlphaLISA, 16 h; stronger effect = lower value; AID 743279; 4.7% of 360,000 active; in the data active = activity change below about -50%; inconclusive = mostly about -30% to -49%
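Secreted IL-1B measured by AlphaLISA bead assay after 16 h compound exposure of THP-1 cells; compounds (final up to 57.5 uM) added 1 h before LPS (250 ng/mL) and ATP (1.25 mM) stimulation; lower signal means less secretion.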
uPA generation = inhibitors of cell surface uPA generation | cell surface uPA generation assay, qHTS | Potency, µM (top dose mostly 38.3 µM), inactives show at the top dose activity change, negative = inhibition, most hits filed as inhibitors | 0.31% of 330,000 active; active = well fitted inhibition curve with a large enough effect; inconclusive = small, poorly fitted or top-dose-only effect; inactive = no such curve, though single readings can be large or run the other way; tested in mouse RAW 264.7 cells; note: potency is the fitted concentration of half-maximal effect; nearly all actives have a fitted effect of over 55% in size
HT1080-NT tox = kills 2HG-producing HT-1080-NT fibrosarcoma cells; HT-1080-NT fibrosarcoma viability, CellTiter-Glo ATP luminescence, 48 h; Potency, µM (doses to about 46.1 µM), inactives show top-dose activity, negative = less viability, most hits filed as cytotoxic; 1.6% of 360,000 active; AID 686970;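 note: NT is the 2HG producing partner of a matched IDH1 knockdown line; potency is the fitted concentration of half-maximal effect; 0% = DMSO-treated cells and -100% = media-only wells without cells; nearly all actives have a fitted effect of over 55% in size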
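Fibrosarcoma NT cells, 750 per well in 5% FBS RPMI, were exposed to compound for 48 hours. Viability: CellTiter-Glo luminescence.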
DT40 TDP1 CPT = DT40-hTDP1 cell growth loss with CPT; chicken DT40 Tdp1-/-;hTDP1 cells + 20 nM CPT, ATP luminescence, 48 h; Potency, µM (top dose mostly 46.2 µM), without a hit: at the highest dose activity change, negative = growth inhibition, most hits filed as inhibitors; 12% of 420,000 active; AID 686979; note: potency is the fitted concentration of half-maximal effect; nearly all actives have a fitted effect of over 55% in size
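Chicken DT40 Tdp1-/- cells stably complemented with human TDP1 were seeded at 400 cells/well in medium containing 20 nM camptothecin, exposed to pin-transferred compounds, and grown at 37 °C for at least 48 hr. Viability was read as ATP luminescence.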
DT40 TDP1 no CPT = qHTS for Inhibitors of human tyrosyl-DNA phosphodiesterase 1 (TDP1): qHTS in cells in absence of CPT; DT40 Tdp1-/- hTDP1 cells, no CPT, ATP luminescence, 48 h; 15% of 420,000 active; Potency, µM (doses to about 46.2 µM), for inactives: top-dose activity change, negative = growth inhibition, most hits filed as inhibitors; note: potency is the fitted concentration of half-maximal effect; nearly all actives have a fitted effect of over 55% in size
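Growth of hTDP1-complemented DT40 Tdp1-knockout cells is measured by ATP luminescence after at least 48 hr compound exposure at 37 °C, with DMSO substituting for the 20 nM CPT used in the parallel screen.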
* marks the source's active call; other numbers are inactive results; ? = inconclusive; · = not tested or not shown; [ ] = another dose, or the depositor's remark. In the library only some 19% were active in any assay of this set; here they are far more common. Unless noted, calls come from the whole dose curve; as a rule, active = well fitted curve in the direction sought with a large enough effect; inconclusive = small, poorly fitted or top-dose-only effect, or another doubt; inactive = no such curve, though single readings can be large; an effect the other way counts as inactive or inconclusive. Unless noted, % is set by controls: 0 for no effect and ±100 for the full control effect.

SMILES	HT1080 IDH1KD tx	IL-1B inflam inh	uPA generation	HT1080-NT tox	DT40 TDP1 CPT	DT40 TDP1 no CPT
CC(=O)NCCn1c(SCc2ccccc2C)nc2ccccc2c1=O	-15%	21	-3%	-5%	?	16µM*
COc1ccc(CCN=C(N)Nc2nc(C)cc(C)n2)cc1	-5%	-20	-5%	-28%	7.3µM*	7.3µM*
Cc1nn(S(=O)(=O)c2ccc(C(C)(C)C)cc2)c(C)c1S(=O)(=O)N1CCC(C)CC1	·	·	·	·	-10%	-2%
O=C(Cc1ccc(S(=O)(=O)N2CCCCC2)s1)Nc1ccc(F)c(F)c1	-12%	-6	-1%	-5%	16µM*	23µM*
O=C(NCc1ccco1)c1ccc(COc2cccc3ccccc23)cc1	-1%	-60*	3%	3%	-6%	-16%
COC(=O)C1CCN(C2CN(Cc3ccccc3)S(=O)(=O)C2)CC1 (configuration not stated)	19%	10	·	19%	-18%	-2%
CCc1ccc(C(=O)c2cn(CC(=O)Nc3ccc4c(c3)OCCO4)c3ccc(C)cc3c2=O)cc1	·	·	·	·	2%	-1%
C/C(N)=C(/C#N)C(=O)COC(=O)c1cccc(O)c1	7%	-54*	-2%	11%	-22%	-2%
CCCCNc1ncnc2[nH]ncc12	-7%	4	14%	-1%	?	-22%
COC(=O)[C@]12CCCCC=C1N(CCc1ccc(OC)c(OC)c1)C(=O)[C@H](CC(=O)NCc1ccccc1)C2	4%	2	·	8%	?	21µM*
COc1ccccc1OCCC(=O)OCC(=O)c1[nH]c(C)c(C(C)=O)c1C	-11%	-9	-8%	-2%	?	?
Cc1c(Nc2cc(Cl)c3nonc3c2[N+](=O)[O-])c(=O)n(-c2ccccc2)n1C	?	-105*	28%	3.7µM*	1.3µM*	2.1µM*
CCOC(=O)c1c(NC(=O)Cn2c(C)nc3ccccc32)sc2c1CCC2	-20%	31	1%	-11%	21µM*	12µM*
COc1ccc(NS(=O)(=O)c2cccc(C(=O)NNC(=O)c3ccc(NC(C)=O)cc3)c2)cc1	17%	-5	3%	17%	14%	0%
N#Cc1ccc(NN=Nc2ccccc2C#N)cc1	1%	-21	·	-1%	-20%	?
Nc1nc(Nc2ccccc2)sc1C(=O)c1ccccc1	?	·	3%	?	-13%	?
Cc1ccc2[nH]cc(CCNC(=O)c3ccc4c(c3)OCO4)c2c1	12%	-53*	3%	13%	-19%	-26%
COc1cccc(-c2ccc(O)c(CNCc3cccc4ccccc34)c2)n1	·	·	·	·	-6%	-19%
CCN(CC)c1ccc(/C=N\NC(=O)c2cccc3cc[nH]c23)cc1	5.2µM*	15	-29%	?	5.2µM*	2.9µM*
COCCNC(=O)CSc1nc2nn(-c3ccccc3)c(=O)c-2c2n1CCCCC2	-1%	5	-5%	7%	?	?
Cc1ccc(C)c(OCC(O)CN2CCC(Cc3ccccc3)CC2)c1 (configuration not stated)	-15%	-60*	0%	?	21µM*	?
Cc1ccc2nc(C)cc(Nc3ccc4c(c3)OCCO4)c2c1	?	?	-10%	?	22µM*	13µM*
Cc1cc(C(=O)CN2C(=O)NC(CCS(C)(=O)=O)C2=O)c(C)n1C1CC1 (configuration not stated)	-1%	-10	-3%	-8%	18µM*	5.8µM*
CCOC(=O)c1cc(-c2ccccc2)n(CCC(=O)NCc2ccccc2Cl)c1C	·	·	·	·	?	13µM*
CC(C)(C)CN1C(=O)C(=O)NC[C@@H]1CC1CCCCC1	8%	-4	·	21%	-14%	-7%
SMILES	HT1080 IDH1KD tx	IL-1B inflam inh	uPA generation	HT1080-NT tox	DT40 TDP1 CPT	DT40 TDP1 no CPT
CCOc1ccccc1NC(=O)Cn1nnc(C(=O)NCc2ccc3c(c2)OCO3)c1N	12µM*	30	?	?	4.1µM*	2.6µM*
CCCCCCn1nc(C(=O)Nc2nc3c(s2)CCCC3)c2ccccc2c1=O	11%	20	-15%	6%	15µM*	?
O=C(O)c1cccc(NC(=O)c2ccc(CN3C(=O)c4ccccc4C3=O)cc2)c1	25%	6	-3%	18%	-2%	0%
CN1CCN(c2nc(-c3ccc(Cl)cc3)nc3ccccc23)CC1	4%	-89*	1%	-9%	?	16µM*
CC(=O)c1cccc(NC(=O)C2CCN(S(=O)(=O)c3ccc(C)cc3)CC2)c1	0%[9.24 µM]	-13	10%	-5%	2%	-29%
Fc1cccc(CN2CCc3nc(Nc4ccc5c(c4)OCCO5)ncc3C2)c1F	·	·	·	·	?	26µM*
Cc1c(N/N=C(\C#N)C(=O)c2ccccc2)c(=O)n(-c2ccccc2)n1C	?	106	-14%	-22%	2.9µM*	3.3µM*
COc1ccc(OC)c(-c2nc(C(=O)NCC3CCCO3)cc3c2[nH]c2ccccc23)c1 (configuration not stated)	-11%	-23	10%	-12%	18µM*	21µM*
N#C/C(=C(/O)c1ccc(Cl)cc1)c1nc2ccccc2[nH]1	1%	-1	2%	3%	-2%	12%
COc1ccc(N2C(=O)C3NN=C(C(=O)OCc4ccccc4)C3C2=O)cc1 (configuration not stated)	10%	10	4%	16%	1%	7%
COc1ccc(NC(=O)c2cnn3c(C(F)(F)F)cc(-c4ccco4)nc23)cc1OC	3%	-20	-1%	6%	?	?
Nc1cccc2c(=O)c3ccccc3[nH]c12	-18%	-7	1%	-2%	13µM*	8.2µM*
